# ALDH1A1 block – blocks purified human ALDH1A1 activity | Purified ALDH1A1, NADH fluorescence, propionaldehyde substrate | AID 1030 | 220,000 tested, 7.3% active | Potency, µM (series often up to 75.3 µM), for inactives: top-dose activity, negative = inhibition, usual class: inhibitors | P00352;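 also: potency is read from the fitted curve at half-maximal effect; plate controls were no enzyme wells and a reference inhibitor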
# Target sequence (P00352 whole entry, looked up): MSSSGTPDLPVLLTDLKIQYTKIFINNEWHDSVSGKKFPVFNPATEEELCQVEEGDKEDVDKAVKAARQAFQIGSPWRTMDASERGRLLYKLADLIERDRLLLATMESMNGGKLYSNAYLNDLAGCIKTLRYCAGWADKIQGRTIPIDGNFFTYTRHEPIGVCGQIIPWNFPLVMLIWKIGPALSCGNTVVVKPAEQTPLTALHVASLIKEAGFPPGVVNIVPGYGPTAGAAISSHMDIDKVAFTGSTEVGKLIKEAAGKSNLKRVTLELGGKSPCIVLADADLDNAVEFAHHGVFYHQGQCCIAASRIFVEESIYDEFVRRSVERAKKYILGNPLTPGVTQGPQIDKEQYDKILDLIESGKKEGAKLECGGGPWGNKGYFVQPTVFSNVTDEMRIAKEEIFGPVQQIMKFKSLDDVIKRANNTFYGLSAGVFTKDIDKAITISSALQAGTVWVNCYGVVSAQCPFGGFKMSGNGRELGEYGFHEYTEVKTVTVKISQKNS
# HPGD inh – HPGD (human) dehydrogenase inhibition. 150,000 tested, 4.3% active. Potency, µM, for inactives: at the highest dose activity change, negative = inhibition, actives largely listed as inhibitors. P15428. purified HPGD, NADH fluorescence kinetic, PGE2 substrate; also: potency is read from the fitted curve at half-maximal effect
#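 20 nM HPGD preincubated 15 min at room temperature with compound in 50 mM Tris-HCl pH 8, 0.01% Tween 20. Started with 1 mM NAD+ and 30 uM prostaglandin E2; NADH fluorescence (360/450 nm) read 5 times over 30-s intervals, last minus first.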
# PNC assembly inh – perinucleolar compartment assembly inhibition. PC3M PTB-GFP, PNC prevalence imaging, 16 h; active compounds read low. activity change (PNC), negative = inhibition, % at 10 µM. 140,000 tested, 3.1% active. AID 2417;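 active = readout at or below -70, meaning at least 70% loss of cells showing the perinucleolar compartment, a nuclear body marking cancer cells; inconclusive = readout between -30 and a set limit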;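 also: plate controls were DMSO wells for no effect and camptothecin positive control wells for full effect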
#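 Read-out is percentage of cells bearing a perinucleolar compartment, from automated 20x imaging of fixed, Hoechst-stained PC3M PTB-GFP cells. Cells were seeded 4 h, then exposed 16 h to compound (23 nl of library stock) in duplicate plates.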
# Numbers without * were called inactive; u = inconclusive; x = not tested or not shown. Shown are actives, neighbours in structure and some others; about 11% of the full set was active somewhere. Unless noted, calls follow the shape of the dose curve; as a rule, active = well fitted inhibition curve with a large enough effect (not every such curve was filed as active); inconclusive = small, poorly fitted or top-dose-only effect, or another doubt; inactive = no such curve, though single readings can be large or run the other way. Unless noted, % is scaled to controls: 0 for no effect and ±100 for the full control effect.
SMILES,ALDH1A1 block,HPGD inh,PNC assembly inh
COC(=O)c1cc(C(=O)Nc2ccc(S(=O)(=O)NC(C)(C)C)cc2)cc([N+](=O)[O-])c1,14.1µM*,17.8µM*,u
Clc1ccc(-c2nn3c(-c4ccccc4)nnc3s2)cc1,u,u,-27.9
Cc1c(NC(=S)N/N=C/C=C/c2ccccc2)c(=O)n(-c2ccccc2)n1C,-4.3%,x,x
Cc1ccc([N+](=O)[O-])cc1NC(=O)Nc1cccc(F)c1,-0.7%,x,x
COc1ccc(C)cc1NC(=O)C1CCC(CNc2c(N3CCOCC3)c(=O)c2=O)CC1 (stereo unspecified),4.4%,-15.2%,0.2
CC1CCN(c2c(NCC3CCC(C(=O)N4CCCC(C)C4)CC3)c(=O)c2=O)CC1 (stereo unspecified),7.1%,0.631µM*,40.5
CCC(C)NC(=O)/C=C1\Sc2ccccc2NC1=O (stereo unspecified),u,u,27.7
CSCCC(N)C(=O)O (stereo unspecified),7.3%,0.1%,x
COc1ncc2nc(CCc3ccccc3)c(=O)n(C3CC3)c2n1,18.9µM*,-20.1%,x
Cc1ccc(S(=O)(=O)NNC(=S)NC(=O)c2ccc([N+](=O)[O-])cc2)cc1,17.8µM*,28.2µM*,82.1
O=C(/C=C/c1ccccc1Cl)NCc1cccs1,u,14.1µM*,29.1
